Screens deposited in PubChem BioAssay by National Center for Advancing Translational Sciences (NCATS).
HCMV inh = qHTS Assay for inhibitors of the human cytomegalovirus (HCMV); HFF cells, HCMV-luciferase reporter, 72 h; active compounds read low; activity change, negative = inhibition, % at 57.5 µM; 4.5% of 410,000 active; in the data active = activity change below about -60%; inconclusive = no clear call, values can overlap the other calls; inactive = above about -39%
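Luciferase read-out from HCMV-luciferase-infected HFFs (MOI 1 PFU/cell) 72 h post infection at 37C; compounds added after 16 h cell attachment; activity normalized between buffer-only basal and Salinomycin (10uM) inhibitor controls.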
LASV entry inh = qHTS for Inhibitors of binding or entry into cells for Lassa Virus | 1.2% of 300,000 active | Lassa virus pseudotype entry inhibition, cell reporter | Potency, µM (titrated, usually from 37.9 µM), inactives show at the highest dose activity change, negative = inhibition, most hits filed as inhibitors; calls by dose curve; tested in HEK293 cells; also: potency is read from the fitted curve at half-maximal effect; nearly all actives have a fitted effect of over 50% in size
Pf growth 96h = Primary qHTS for delayed death inhibitors of the malarial parasite plastid, 96 hour incubation | P. falciparum luciferase reporter growth, 96 h | Potency, µM (series often up to 28.7 µM), without a hit: at the highest dose activity change, negative = inhibition, actives largely listed as inhibitors | 6.9% of 320,000 active | AID 504834, 2011; also: potency is read from the fitted curve at half-maximal effect
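96 h incubation, 37 C, 5% CO2, of luciferase-reporter P. falciparum-infected RBCs (2% hematocrit, 0.05% parasitemia final) with test compounds; endpoint luminescence.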
HCV inh = qHTS Assay for Inhibitors of Hepatitis C Virus (HCV); AID 651820, 2012; 3.4% of 340,000 active; Huh7.5.1 HCVcc-Cre infection, luciferase reporter, 44 h; Potency, µM (doses to about 41.8 µM), inactives show at the top dose activity change, negative = inhibition, usual class: inhibitors; also: potency is read from the fitted curve at half-maximal effect
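Cells (1,000/well) were plated 4 h before compound, then infected with HCVcc-Cre virus (~0.5 moi). After 44 h further culture, infection was read as luciferase luminescence following a 15 min substrate incubation at room temperature.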
Pf growth 48h = Primary qHTS for delayed death inhibitors of the malarial parasite plastid, 48 hour incubation; AID 504832, 2011; P. falciparum luciferase growth in erythrocytes, 48 h; Potency, µM (series often up to 28.7 µM), inactives show at the top dose activity change, negative = inhibition, most hits filed as inhibitors; 5.9% of 310,000 active; also: potency is read from the fitted curve at half-maximal effect
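Luciferase-expressing parasites in RBCs, 2% Hct / 0.1% parasitemia final; RPMI 1640 + 0.5% Albumax; 37 C, 5% CO2, one generation; luminescence read-out, lower signal = inhibition.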
MARV entry inh = qHTS for inhibitors of binding or entry into cells for Marburg Virus | Marburg virus pseudotyped entry inhibition, cell reporter | Potency, µM (top dose mostly 37.8 µM), for the others: at the highest dose activity change, negative = inhibition, usual class: inhibitors | 1.8% of 300,000 active | AID 540276, 2011; calls by dose curve; tested in HEK293 cells; also: potency is read from the fitted curve at half-maximal effect
Active calls of the source: *; ? = inconclusive; . = no result shown; + = active, no number; ! = repeats disagree; [ ] = dose if it differs, or a comment. Compounds with a hit are over-represented: about 14% of the library has one in this group of screens. Unless noted, calls follow the shape of the dose curve; as a rule, active = well fitted inhibition curve with a large enough effect; inconclusive = small, poorly fitted or top-dose-only effect, or another doubt; inactive = no such curve, though single readings can be large or run the other way. % is scaled to controls: 0 for no effect and ±100 for the full control effect.

SMILES | HCMV inh | LASV entry inh | Pf growth 96h | HCV inh | Pf growth 48h | MARV entry inh
CCOC(=O)C1(C(=O)OCC)C(C(=O)c2ccccc2)C1c1ccccc1 (stereo not drawn) | -27 | -19%[46.1 µM] | . | ? | . | ?
COC(=O)c1cc(NCc2cccs2)ccc1N1CCOCC1 | 33 | ? | 8.3µM* | 8% | -6% | 24%
CCOC(=O)[C@]12Cc3cc(Cl)ccc3[C@H]1N(C(C)C)C(=O)c1ccccc12 | -99* | . | . | . | . | .
CCOc1cc(N2CCOCC2)c(OCC)cc1NC(=O)Cc1ccccc1OC | -61* | -23% | 7.4µM* | -17% | ? | 3%
O=c1c2c(ncn2C2CCCC2)n(Cc2ccccc2)c(=O)n1CCOc1ccccc1 | 19 | -23% | ? | ? | 17µM* | -24%
COc1ccc(CCn2c(C(C)C)nc3c(c(=O)c4ccccc4n3C)c2=O)cc1 | . | -3% | 1.9µM* | ? | 12µM* | 3%
COc1ccccc1-c1cnc(C(O)c2ccc(C)cc2C)[nH]1 (stereo not drawn) | -16 | . | . | . | . | .
CCOC(=O)C1=C(C)NC(C)=C(C(=O)OCC)C1c1cccc([N+](=O)[O-])c1 | 12 | . | . | . | . | .
O=C(O)Cc1c(C(=O)O)nnn1-c1ccc(Cl)cc1Cl | -66* | . | 12% | 8% | ? | .
CC(=O)OC[C@H]1O[C@H](C#CC(C)(C)C)C=C[C@@H]1OC(C)=O | . | . | . | . | . | 16%[14.2 µM]
COc1cc(S(=O)(=O)NCc2ccncc2)ccc1Br | -70* | ? | 2% | ? | 34% | ?
COc1cc(/C=N/NC(=O)c2ccc(-c3ccccc3)cc2)cc(OC)c1OC | ? | -2% | 17µM* | -13% | ? | -28%
O=C(CSc1nc(-c2ccc(F)cc2)[nH]c1-c1ccc(F)cc1)Nc1ccc2c(c1)OCCO2 | -75* | ? | . | . | . | ?
CCOC(=O)N1CCN(C(=S)Nc2ccc3nc(N4CCN(CC)CC4)cc(C)c3c2)CC1 | ? | 9% | -2% | -18% | ? | ?
Cc1cccc(-c2nc3ccccc3c(=O)n2NC(=O)c2cccnc2Cl)c1 | -69* | 1% | -1% | -4% | 0% | 19%
N#Cc1ccc(-c2ccc(OCC(=O)NN=Cc3ccncc3)cc2)cc1 | -16 | 1% | . | ? | . | 6%
COC(=O)CCCC[C@@H]1O[C@H](CCc2ccccc2)Cc2[nH][nH]c(=O)c21 | 49 | . | . | . | . | .
Cc1cccc(-n2c(SCC(=O)NCc3ccco3)nnc2-c2ccco2)c1 | -24 | -22% | 5.2µM* | 13% | ? | -2%
O=C1[C@@H]2Cc3c([nH]c4ccccc34)C(c3ccccc3)N2C(=O)CN1CCO (stereo partly drawn) | -39 | . | -2% | 8% | 5% | .
COc1ccc(/C=N/NC(=O)CCSc2nc3ccccc3s2)cc1OC | -7 | -6% | ? | 10µM* | -22% | -15%
Nc1nc(SCC(=O)Nc2cccc(F)c2)n[nH]1 | -100* | . | . | -1% | . | .
COCCn1c(SCc2nc(N)nc(Nc3ccccc3C)n2)nc2ccccc2c1=O | -9 | -17% | ? | ? | 6% | ?
COc1ccc(C(=O)c2[nH]c(N)c(C(=O)NCCc3c[nH]c4ccccc34)c2-c2ccc(Cl)c(F)c2)cc1 | 14 | . | . | . | . | .
O=C(CSCc1ccccc1Cl)N1CCN(c2ccc(Cl)cc2)CC1 | -4 | 13%[46.1 µM] | . | . | . | .
O=C(CCl)Nc1ncc(S(=O)(=O)c2ccc([N+](=O)[O-])cc2)s1 | 3 | -14%[46.1 µM] | . | 6% | . | 7%[46.1 µM]
SMILES | HCMV inh | LASV entry inh | Pf growth 96h | HCV inh | Pf growth 48h | MARV entry inh
Cc1ccc(/C=N/n2c(C3CCCCC3)n[nH]c2=S)s1 | -8 | ? | 2.1µM* | 7% | ? | 3%
COc1ccc(NC(=O)c2ccccc2SC)cc1 | -26 | -8%[46.1 µM] | -21% | 19% | 48% | 22%[46.1 µM]
CCN(CC)C(=O)c1ccc(Cc2cn(C)c3ccccc23)nc1 | -19 | . | . | . | . | .
CCn1c(N)c(C(=O)NCC2CCCO2)sc1=S (stereo not drawn) | 13 | 14% | 4% | 17% | 52% | 3%
Cc1c(C#N)c2ccccc2n1CC(=O)N1CCCc2ccccc21 | 18 | -17% | 36% | 13% | 3.3µM* | ?
CCCOC(=O)C1=C(C)NC2=C(C(=O)CC(C)(C)C2)C1c1cccnc1 (stereo not drawn) | -11 | -6% | 10µM* | 3% | ? | 25%
O=c1c2ccccc2nc(SCc2ccc(F)cc2Cl)n1CCCN1CCOCC1 | -39 | . | ? | 10µM* | ? | .
CSc1nc(Sc2cccc(Cl)c2)c2ccccc2n1 | 4 | 4% | ? | 13% | ? | -2%
CC(=O)Nc1cc(-c2ccc(C(=O)N3CCOCC3)cc2)cn2c(-c3cccc(C(C)=O)c3)cnc12 | -5 | . | . | . | . | .
COc1cc2c(cc1OC)CN(c1nc(CN3CCCCC3)nc3sc4c(c13)CCCC4)CC2 | 37 | ? | 1.9µM* | 22µM* | 3.3µM* | ?
CC(=NNC(=O)COc1cccc(C)c1)c1cccnc1 | -28 | 2% | . | -13% | . | ?
CCN(CC)CC#CCC(C)(c1ccccc1)c1ccccc1 | -38 | ? | 6.6µM* | ? | 12µM* | ?
Cc1ccc(Cc2c(-c3cccc(Br)c3)nc3c4ccccc4ccn23)cc1 | 79 | . | . | . | . | .
O=C(NCCN1CCOCC1)c1ccc2c(c1)N(Cc1ccccc1)C(=O)c1ccccc1S2 | + | . | -18% | 2% | ? | .
CCOC(=O)CNC(=O)Cn1nc(N2CCN(c3ccccc3)CC2)ccc1=O | -14 | 5%[46.1 µM] | . | . | . | .
O=C1C(c2ccc(F)cc2)N(CCc2ccc(Cl)cc2)C(=O)CN1C1CCCCCC1 (stereo not drawn) | -82* | 26%[46.1 µM] | . | . | . | .
C=C(C[C@@]1(C(=O)OC)C=C[C@@H](C)[C@H](c2ccccc2Br)N1C(=O)C(F)(F)F)c1ccccc1 | . | . | . | . | . | -14%[14.2 µM]
CCc1c(C#N)c(SCCC(=O)Nc2cccc(OC)c2)nc2c1C(=O)CC(C)(C)C2 | -21 | -29% | . | 10µM* | ? | -26%
